Reference: the supplement of paper PMC9446081
± gives the standard deviation of the averaged measurements.

Legend:
Experiment in all cases: relative enzymatic activity vs untreated control (fraction); higher = less inhibition
Settings in all cases: 100 µM; incubation time: 2 h at 37 C
DNA gyrase = tested on: DNA gyrase
Protocol: (§1)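 In vitro enzymatic inhibition assays (ProFoldin kits) for 12 purified essential E. coli enzymes or complexes, each treated with 218 active antibacterial compounds at 100 µM for 2 h at 37°C. Read-outs were fluorescence or absorbance (phosphate detection, dye binding), converted to activity via standard curves and expressed relative to untreated DMSO controls.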

DNA helicase = DNA helicase (UniProt P0ACB1)
Protocol: as §1

DNA ligase = DNA ligase (UniProt B1XA82)
Protocol: as §1

DNA polymerase = DNA polymerase (UniProt P10443)
Protocol: as §1

DNA primase = DNA primase (UniProt P0ABS7)
Protocol: as §1

GlmU = GlmU (UniProt A7ZTU1)
Protocol: as §1

Guanlyate kinase = Guanlyate kinase (UniProt Q0TBG1)
Protocol: as §1

MurA = MurA (UniProt Q3YX52)
Protocol: as §1

MurD = biological target: T1, MurD (UniProt P14900)
T1 sequence (whole entry): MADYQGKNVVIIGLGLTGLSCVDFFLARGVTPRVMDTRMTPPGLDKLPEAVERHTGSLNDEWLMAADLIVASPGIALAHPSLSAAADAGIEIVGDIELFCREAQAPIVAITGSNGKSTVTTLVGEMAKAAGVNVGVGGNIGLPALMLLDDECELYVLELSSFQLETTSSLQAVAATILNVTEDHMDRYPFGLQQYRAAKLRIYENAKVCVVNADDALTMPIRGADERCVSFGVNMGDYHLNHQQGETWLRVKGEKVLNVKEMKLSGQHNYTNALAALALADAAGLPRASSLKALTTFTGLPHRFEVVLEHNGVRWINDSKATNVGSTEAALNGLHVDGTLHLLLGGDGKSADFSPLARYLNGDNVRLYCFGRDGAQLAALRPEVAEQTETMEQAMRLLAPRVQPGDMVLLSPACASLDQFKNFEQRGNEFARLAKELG
Protocol: as §1

MurF = biological target: T2, MurF (UniProt P11880)
T2 sequence (whole entry): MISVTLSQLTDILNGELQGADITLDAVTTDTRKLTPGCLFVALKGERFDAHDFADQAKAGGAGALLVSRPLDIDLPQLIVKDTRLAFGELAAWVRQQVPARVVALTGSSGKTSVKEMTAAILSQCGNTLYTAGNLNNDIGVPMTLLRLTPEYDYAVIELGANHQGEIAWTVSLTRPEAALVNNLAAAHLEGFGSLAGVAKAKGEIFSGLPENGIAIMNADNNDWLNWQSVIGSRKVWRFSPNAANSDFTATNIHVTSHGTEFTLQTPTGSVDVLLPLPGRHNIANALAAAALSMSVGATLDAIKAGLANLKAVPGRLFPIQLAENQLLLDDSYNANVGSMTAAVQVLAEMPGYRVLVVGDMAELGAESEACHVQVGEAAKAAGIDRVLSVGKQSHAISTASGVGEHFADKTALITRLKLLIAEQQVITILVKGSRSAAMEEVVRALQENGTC
Protocol: as §1

RNA polymerase = tested on: RNA polymerase
Protocol: as §1

Sequence of DNA polymerase (P10443 whole entry): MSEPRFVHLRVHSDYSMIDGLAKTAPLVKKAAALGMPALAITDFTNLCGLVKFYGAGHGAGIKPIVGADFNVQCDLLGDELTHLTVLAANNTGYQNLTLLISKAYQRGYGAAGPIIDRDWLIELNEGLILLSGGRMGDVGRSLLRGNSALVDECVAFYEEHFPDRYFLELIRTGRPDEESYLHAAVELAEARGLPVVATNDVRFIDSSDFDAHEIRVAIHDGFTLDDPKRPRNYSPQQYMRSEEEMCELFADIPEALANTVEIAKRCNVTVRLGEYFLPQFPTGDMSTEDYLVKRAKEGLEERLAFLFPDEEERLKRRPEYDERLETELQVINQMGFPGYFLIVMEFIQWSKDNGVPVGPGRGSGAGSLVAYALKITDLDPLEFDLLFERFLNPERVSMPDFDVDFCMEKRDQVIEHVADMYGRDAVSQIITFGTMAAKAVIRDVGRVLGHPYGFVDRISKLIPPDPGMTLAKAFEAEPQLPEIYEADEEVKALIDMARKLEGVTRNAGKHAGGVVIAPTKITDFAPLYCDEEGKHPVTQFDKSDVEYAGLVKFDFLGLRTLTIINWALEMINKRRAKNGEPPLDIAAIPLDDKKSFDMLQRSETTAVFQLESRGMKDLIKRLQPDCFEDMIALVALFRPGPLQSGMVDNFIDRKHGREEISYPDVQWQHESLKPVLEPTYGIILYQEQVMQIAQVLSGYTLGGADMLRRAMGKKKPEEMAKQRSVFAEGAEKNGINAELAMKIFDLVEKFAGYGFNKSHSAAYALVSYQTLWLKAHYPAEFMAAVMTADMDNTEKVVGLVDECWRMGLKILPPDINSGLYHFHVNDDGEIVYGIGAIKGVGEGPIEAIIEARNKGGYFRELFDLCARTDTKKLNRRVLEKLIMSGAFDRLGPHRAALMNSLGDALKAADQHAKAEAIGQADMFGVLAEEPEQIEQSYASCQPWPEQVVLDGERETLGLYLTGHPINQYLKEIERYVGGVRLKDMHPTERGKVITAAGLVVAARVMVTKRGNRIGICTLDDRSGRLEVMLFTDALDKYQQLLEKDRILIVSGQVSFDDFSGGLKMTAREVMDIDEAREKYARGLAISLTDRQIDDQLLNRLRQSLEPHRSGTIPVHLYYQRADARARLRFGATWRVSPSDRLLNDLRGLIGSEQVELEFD
Sequence of GlmU (A7ZTU1 whole entry, looked up): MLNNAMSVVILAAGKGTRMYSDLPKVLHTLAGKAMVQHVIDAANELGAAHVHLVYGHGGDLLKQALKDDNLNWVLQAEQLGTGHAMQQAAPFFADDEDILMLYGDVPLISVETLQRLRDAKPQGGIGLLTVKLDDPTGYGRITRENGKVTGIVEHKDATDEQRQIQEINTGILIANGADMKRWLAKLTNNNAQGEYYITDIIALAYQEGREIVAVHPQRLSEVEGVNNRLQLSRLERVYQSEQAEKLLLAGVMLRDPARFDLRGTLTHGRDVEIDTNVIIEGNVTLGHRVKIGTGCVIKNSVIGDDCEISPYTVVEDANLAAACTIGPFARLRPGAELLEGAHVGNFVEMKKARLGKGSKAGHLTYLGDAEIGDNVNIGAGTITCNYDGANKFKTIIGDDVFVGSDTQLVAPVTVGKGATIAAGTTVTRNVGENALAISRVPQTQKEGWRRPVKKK
Sequence of MurA (Q3YX52 whole entry): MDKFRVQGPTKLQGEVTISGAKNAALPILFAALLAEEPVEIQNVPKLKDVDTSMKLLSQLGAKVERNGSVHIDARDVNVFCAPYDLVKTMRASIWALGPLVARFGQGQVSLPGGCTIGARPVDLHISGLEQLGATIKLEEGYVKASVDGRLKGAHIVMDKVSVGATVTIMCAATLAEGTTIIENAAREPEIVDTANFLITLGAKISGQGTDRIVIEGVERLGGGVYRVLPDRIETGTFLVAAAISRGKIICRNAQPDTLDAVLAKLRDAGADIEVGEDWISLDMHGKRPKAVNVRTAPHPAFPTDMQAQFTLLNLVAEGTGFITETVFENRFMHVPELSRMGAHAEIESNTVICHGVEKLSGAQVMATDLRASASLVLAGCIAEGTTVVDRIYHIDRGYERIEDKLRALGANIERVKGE
Sequence of DNA helicase (P0ACB1 whole entry): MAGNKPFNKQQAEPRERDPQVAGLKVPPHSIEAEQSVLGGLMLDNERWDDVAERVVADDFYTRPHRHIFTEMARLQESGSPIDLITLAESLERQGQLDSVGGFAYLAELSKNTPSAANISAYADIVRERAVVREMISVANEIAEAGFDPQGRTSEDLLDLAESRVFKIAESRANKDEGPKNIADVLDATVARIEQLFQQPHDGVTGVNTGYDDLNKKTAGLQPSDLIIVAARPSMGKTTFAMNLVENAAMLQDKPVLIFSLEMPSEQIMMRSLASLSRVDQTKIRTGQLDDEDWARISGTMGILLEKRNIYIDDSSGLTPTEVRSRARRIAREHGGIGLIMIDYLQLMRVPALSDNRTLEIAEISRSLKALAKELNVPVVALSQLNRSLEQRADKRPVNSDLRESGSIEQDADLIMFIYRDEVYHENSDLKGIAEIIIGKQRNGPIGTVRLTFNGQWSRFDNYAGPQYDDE
Sequence of Guanlyate kinase (Q0TBG1 whole entry): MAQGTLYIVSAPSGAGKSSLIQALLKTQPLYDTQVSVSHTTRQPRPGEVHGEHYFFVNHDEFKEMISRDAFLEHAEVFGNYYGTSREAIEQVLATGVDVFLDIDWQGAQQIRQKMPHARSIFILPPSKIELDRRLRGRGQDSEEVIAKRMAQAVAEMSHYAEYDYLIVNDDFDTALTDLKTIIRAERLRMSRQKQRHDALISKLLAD
Sequence of DNA ligase (B1XA82 whole entry): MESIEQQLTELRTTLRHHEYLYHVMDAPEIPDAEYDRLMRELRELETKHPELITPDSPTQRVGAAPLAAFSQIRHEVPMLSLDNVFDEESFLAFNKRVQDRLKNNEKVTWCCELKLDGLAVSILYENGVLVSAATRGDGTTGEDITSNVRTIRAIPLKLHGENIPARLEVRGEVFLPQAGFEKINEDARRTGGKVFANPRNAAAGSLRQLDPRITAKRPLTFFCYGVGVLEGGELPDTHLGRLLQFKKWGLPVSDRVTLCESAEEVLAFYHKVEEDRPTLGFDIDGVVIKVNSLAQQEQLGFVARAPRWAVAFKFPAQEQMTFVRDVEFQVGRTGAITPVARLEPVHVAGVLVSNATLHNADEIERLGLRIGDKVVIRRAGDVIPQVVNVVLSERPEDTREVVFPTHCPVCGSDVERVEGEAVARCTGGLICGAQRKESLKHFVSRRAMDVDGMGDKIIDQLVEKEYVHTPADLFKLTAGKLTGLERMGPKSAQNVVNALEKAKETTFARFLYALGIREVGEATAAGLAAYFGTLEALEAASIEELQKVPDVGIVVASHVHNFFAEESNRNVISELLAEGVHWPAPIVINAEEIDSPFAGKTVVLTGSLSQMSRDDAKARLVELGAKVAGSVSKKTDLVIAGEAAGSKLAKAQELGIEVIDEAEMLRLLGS
Sequence of DNA primase (P0ABS7 whole entry): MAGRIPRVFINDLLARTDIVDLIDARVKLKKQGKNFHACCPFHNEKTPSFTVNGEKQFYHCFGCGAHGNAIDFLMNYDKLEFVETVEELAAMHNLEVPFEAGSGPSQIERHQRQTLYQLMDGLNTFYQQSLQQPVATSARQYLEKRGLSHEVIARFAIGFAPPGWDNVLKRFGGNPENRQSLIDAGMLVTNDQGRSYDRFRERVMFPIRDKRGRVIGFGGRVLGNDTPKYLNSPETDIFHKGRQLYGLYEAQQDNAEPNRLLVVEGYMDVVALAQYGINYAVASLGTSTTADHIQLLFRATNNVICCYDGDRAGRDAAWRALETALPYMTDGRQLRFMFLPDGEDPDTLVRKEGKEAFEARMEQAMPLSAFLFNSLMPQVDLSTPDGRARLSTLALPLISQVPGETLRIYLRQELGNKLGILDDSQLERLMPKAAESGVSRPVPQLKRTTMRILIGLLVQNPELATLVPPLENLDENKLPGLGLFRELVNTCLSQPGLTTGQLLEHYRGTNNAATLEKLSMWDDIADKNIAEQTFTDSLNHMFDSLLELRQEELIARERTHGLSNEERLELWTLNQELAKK

| SMILES | relative enzymatic activity (DNA gyrase) | relative enzymatic activity (DNA helicase) | relative enzymatic activity (DNA ligase) | relative enzymatic activity (DNA polymerase) | relative enzymatic activity (DNA primase) | relative enzymatic activity (GlmU) | relative enzymatic activity (Guanlyate kinase) | relative enzymatic activity (MurA) | relative enzymatic activity (MurD) | relative enzymatic activity (MurF) | relative enzymatic activity (RNA polymerase) |
| --- | --- | --- | --- | --- | --- | --- | --- | --- | --- | --- | --- |
| NC(=O)N/N=C/c1ccc([N+](=O)[O-])o1 | 0.691 ± 0.48 | 0.657 ± 0.29 | 0.974 ± 0.26 | 1.04 ± 0.16 | 0.761 ± 0.072 | 1.006 ± 0.004 | 0.751 ± 0.048 | 0.504 ± 0.021 | 0.507 ± 0.66 | 0.962 ± 0.21 | 0.734 ± 0.088 |
| COC(=O)N/N=C/c1c[n+]([O-])c2ccccc2[n+]1[O-] | 0.905 ± 0.076 | 0.651 ± 0.26 | 0.933 ± 0.14 | 1.16 ± 0.23 | 0.803 ± 0.018 | 1.012 ± 0.0043 | 0.591 ± 0.026 | 0.719 ± 0.12 | 0.604 ± 0.4 | 0.913 ± 0.27 | 0.789 ± 0.081 |
| CCn1cc(C(=O)O)c(=O)c2cc(F)c(N3CCNCC3)nc21 | 0.00427 ± 0.006 | 0.582 ± 0.19 | 1.03 ± 0.25 | 0.579 ± 0.52 | 0.684 ± 0.19 | 1 ± 0.017 | 0.761 ± 0.07 | 0.839 ± 0.13 | 0.573 ± 0.39 | 0.982 ± 0.23 | 0.833 ± 0.03 |
| COC12C(COC(N)=O)C3=C(C(=O)C(C)=C(N)C3=O)N1CC1NC12 (configuration not stated) | 1.01 ± 0.063 | 0.964 ± 0.15 | 1.03 ± 0.025 | 1.31 ± 0.47 | 0.728 ± 0.2 | 1.02 ± 0.018 | 1.05 ± 0.032 | 0.264 ± 0.12 | 0.589 ± 0.41 | 1.01 ± 0.23 | 0.882 ± 0.01 |
| CC1CN(c2c(F)c(N)c3c(=O)c(C(=O)O)cn(C4CC4)c3c2F)CC(C)N1 (configuration not stated) | 0.00841 ± 0.012 | 0.442 ± 0.043 | 1.49 ± 0.054 | 1.23 ± 0.24 | 0.715 ± 0.21 | 0.913 ± 0.04 | 0.883 ± 0.029 | 0.603 ± 0.083 | 0.597 ± 0.4 | 0.543 ± 0.76 | 0.92 ± 0.0099 |
| C=CC1=C(C(=O)O)N2C(=O)[C@@H](NC(=O)/C(=N\O)c3csc(N)n3)[C@H]2SC1 | 0.489 ± 0.086 | 0.523 ± 0.095 | 0.92 ± 0.15 | 1.13 ± 0.24 | 0.774 ± 0.038 | 0.988 ± 0.07 | 0.885 ± 0.068 | 0.212 ± 0.095 | 0.619 ± 0.42 | 0.981 ± 0.22 | 0.894 ± 0.077 |
| CCn1cc(C(=O)O)c(=O)c2cnc(N3CCNCC3)nc21 | 0.262 ± 0.12 | 0.533 ± 0.057 | 0.92 ± 0.084 | 1.16 ± 0.2 | 0.876 ± 0.015 | 0.94 ± 0.024 | 0.891 ± 0.16 | 0.865 ± 0.047 | 0.583 ± 0.38 | 1.136 ± 0.011 | 0.83 ± 0.027 |
| Cc1oc(=O)oc1CN1CCN(c2cc3c(cc2F)c(=O)c(C(=O)O)c2n3C(C)S2)CC1 (configuration not stated) | 0.0525 ± 0.074 | 0.431 ± 0.01 | 1.19 ± 0.31 | 1.23 ± 0.25 | 0.852 ± 0.0094 | 0.942 ± 0.024 | 1.12 ± 0.12 | 0.452 ± 0.31 | 0.586 ± 0.4 | 0.963 ± 0.18 | 0.842 ± 0.022 |
| Cl.O=C(O)c1cn(-c2ccc(F)cc2)c2cc(N3CCNCC3)c(F)cc2c1=O | 0.0194 ± 0.027 | 0.484 ± 0.099 | 1.18 ± 0.41 | 1.19 ± 0.31 | 0.688 ± 0.12 | 0.955 ± 0.031 | 0.73 ± 0.11 | 0.698 ± 0.044 | 0.595 ± 0.41 | 0.919 ± 0.24 | 0.228 ± 0.089 |
| O=C(O)c1cn(C2CC2)c2cc(N3CCC(O)(COc4ccc(N5C[C@H](CO)OC5=O)cc4F)CC3)c(F)cc2c1=O | 0.0421 ± 0.059 | 0.414 ± 0.095 | 0.9068 ± 0.0026 | 1.13 ± 0.22 | 0.851 ± 0.039 | 0.9967 ± 0.0077 | 0.905 ± 0.15 | 0.608 ± 0.25 | 0.583 ± 0.39 | 1.22 ± 0.022 | 0.8 ± 0.067 |
| O=C(O)P(=O)(O)O | 0.105 ± 0.15 | 0.549 ± 0.16 | 0.871 ± 0.14 | 0.703 ± 0.39 | 0.775 ± 0.04 | 1 ± 0.014 | 0.914 ± 0.092 | 0.79 ± 0.12 | 0.6 ± 0.4 | 0.945 ± 0.24 | 0.8 ± 0.14 |
| CN[C@H]1CN(c2ccc3c(=O)c(C(=O)O)cn(-c4nccs4)c3n2)C[C@@H]1OC | 0.253 ± 0.27 | 0.18 ± 0.16 | 0.706 ± 0.08 | 0.641 ± 0.27 | 0.622 ± 0.13 | 1 ± 0.039 | 0.851 ± 0.064 | 0.603 ± 0.14 | 0.58 ± 0.36 | 0.955 ± 0.21 | 0.769 ± 0.11 |
| Cc1ccc(S(=O)(=O)O)cc1.NC1CCN(c2nc3c(cc2F)c(=O)c(C(=O)O)cn3-c2ccc(F)cc2F)C1.O (configuration not stated) | 1.41 ± 0.49 | 0.509 ± 0.054 | 1.02 ± 0.043 | 1.15 ± 0.22 | 0.892 ± 0.035 | 0.991 ± 0.05 | 0.699 ± 0.11 | 0.644 ± 0.029 | 0.935 ± 0.86 | 1.01 ± 0.21 | 0.771 ± 0.031 |
| CCC1OC(=O)C(C)C(=O)C(C)C(OC2OC(C)CC(N(C)C)C2O)C(C)(OC)CC(C)C(=O)C(C)C2N(CCCCn3cnc(-c4cccnc4)c3)C(=O)OC12C (configuration not stated) | 0.862 ± 0.39 | 0.396 ± 0.024 | 1.1 ± 0.3 | 1.24 ± 0.3 | 0.854 ± 0.012 | 0.9359 ± 0.0057 | 0.967 ± 0.099 | 0.668 ± 0.05 | 0.525 ± 0.34 | 0.799 ± 0.13 | 0.822 ± 0.037 |
| CN(C)C1C(O)=C(C(N)=O)C(=O)C2(O)C(O)=C3C(=O)c4c(O)cccc4C(C)(O)C3CC12.Cl (configuration not stated) | 0.904 ± 0.27 | 0.696 ± 0.28 | 1.03 ± 0.033 | 1.37 ± 0.52 | 0.711 ± 0.17 | 0.9683 ± 0.0011 | 1.05 ± 0.046 | 0.712 ± 0.038 | 0.627 ± 0.43 | 0.964 ± 0.2 | 0.857 ± 0.014 |
| Cl.O=C1CC2(CCCC2)CC(=O)N1CCCCN1CCN(c2ncccn2)CC1 | 0.812 ± 0.33 | 0.485 ± 0.034 | 0.999 ± 0.1 | 1.05 ± 0.045 | 0.81 ± 0.029 | 1.03 ± 0.042 | 1 ± 0.013 | 0.865 ± 0.1 | 0.609 ± 0.44 | 0.97 ± 0.21 | 0.83 ± 0.039 |
| O=C1C=CC(=O)N1 | 0.511 ± 0.14 | 0.616 ± 0.23 | 0.848 ± 0.071 | 1 ± 0.3 | 0.801 ± 0.014 | 0.973 ± 0.066 | 0.814 ± 0.18 | 0.171 ± 0.052 | 0.533 ± 0.5 | 0.951 ± 0.22 | 0.83 ± 0.2 |
